# Source: PubChem (National Center for Advancing Translational Sciences (NCATS))
# Rows were chosen to be rich in hits. Some 10% of all compounds tested hit in one or more screens of this group.
# 12-hLO inh: 12-hLO (ALOX12) enzyme inhibition | Potency, µM (series often up to 57.1 µM), inactives show at the highest dose activity change, negative = inhibition, usual class: inhibitors | purified 12-hLO, xylenol orange hydroperoxide absorbance | hit rate 0.12% among 150,000 | AID 1452; further: potency means the concentration at half of the fitted maximal effect; nearly all actives have a fitted effect of over 55% in size
#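 Hydroperoxide formation by human 12-lipoxygenase from 40 uM arachidonic acid was followed colorimetrically via ferric-xylenol orange complex, using the 573/405 nm absorbance ratio. Enzyme concentration was 150 nM, with 30 min reaction at room temperature.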
# HPGD inh: blocks human HPGD enzyme activity. P15428. purified HPGD, NADH fluorescence kinetic, PGE2 substrate. Potency, µM, for inactives: at the highest dose activity change, negative = inhibition, actives largely listed as inhibitors. hit rate 4.3% among 150,000. AID 894; active means well fitted inhibition curve with a large enough effect, not every such curve was filed as active; inconclusive means small, poorly fitted or top-dose-only effect, or another doubt; inactive means no such curve, though single readings can be large or run the other way; further: potency means the concentration at half of the fitted maximal effect
# Target sequence (P15428 whole entry, looked up): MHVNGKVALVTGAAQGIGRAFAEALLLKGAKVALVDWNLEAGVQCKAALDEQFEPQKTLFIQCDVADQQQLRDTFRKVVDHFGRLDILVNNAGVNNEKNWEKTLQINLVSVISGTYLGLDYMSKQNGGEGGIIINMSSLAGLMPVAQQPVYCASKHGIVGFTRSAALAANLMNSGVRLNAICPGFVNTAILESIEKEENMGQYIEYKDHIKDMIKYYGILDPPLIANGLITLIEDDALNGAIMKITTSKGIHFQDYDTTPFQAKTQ
#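 NADH formation kinetics: reaction with 30 uM PGE2 and 1 mM NAD+ (final), 20 nM enzyme, Tris-HCl pH 8 with Tween 20, after 15 min compound preincubation at room temperature. Fluorescence change, last versus first of five reads.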
# aGal spleen mod: inhibits or activates alpha-galactosidase in human spleen homogenate. P06280. human spleen homogenate, 4MU-alpha-Gal fluorescence, 40 min. Potency, µM (highest dose often 80 µM), for inactives: top-dose activity change, negative = inhibition, actives largely listed as inhibitors. hit rate 0.008% among 240,000. AID 2107;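 further: potency means the concentration at half of the fitted maximal effect; 0% = enzyme with vehicle and -100% = no enzyme basal signal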
#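 qHTS titration in buffer at pH 5.0. Alpha-galactosidase activity in spleen homogenate was measured via 4-methylumbelliferone release from 1 mM fluorogenic substrate after 40 min at 37C and a pH 10 stop. AC50 came from Hill fits of control-normalized data.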
# GLA inh pH 4.5: alpha-galactosidase A (human) inhibition, pH 4.5 | AID 1467 | 230,000 tested, under 10 active | activity change, negative = inhibition, % at 105 µM | P06280 | purified enzyme, 4-MU-alpha-Gal fluorescence, pH 4.5;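 further: 0% = full activity with enzyme and -100% = basal without enzyme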
# PNC assembly inh: blocks assembly of the perinucleolar compartment. PC3M PTB-GFP, PNC prevalence imaging, 16 h; active compounds read low. activity change (PNC), negative = inhibition, % at 10 µM. hit rate 3.1% among 140,000. AID 2417;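 active means readout at or below -70, meaning at least 70% loss of cells showing the perinucleolar compartment, a nuclear body marking cancer cells; inconclusive means readout between -30 and a set limit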;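 further: plate controls were DMSO wells for no effect and camptothecin positive control wells for full effect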
#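 PC3M cells stably expressing PTB-GFP, 750–1000 cells/well, treated 16 h at 37 °C with compound (23 nl of library stock), in duplicate. After paraformaldehyde fixation and Hoechst stain, imaged at 20x; PNC prevalence scored by image analysis.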
# ALDH1A1 block: blocks purified human ALDH1A1 activity; P00352; Potency, µM (series often up to 75.3 µM), for inactives: at the top dose activity, negative = inhibition, most hits filed as inhibitors; Purified ALDH1A1, NADH fluorescence, propionaldehyde substrate; hit rate 7.3% among 220,000; AID 1030; active means well fitted inhibition curve with a large enough effect, not every such curve was filed as active; inconclusive means small, poorly fitted or top-dose-only effect, or another doubt; inactive means no such curve, though single readings can be large or run the other way;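 further: potency means the concentration at half of the fitted maximal effect; plate controls were no enzyme wells and a reference inhibitor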
# Target sequence (P00352 whole entry, looked up): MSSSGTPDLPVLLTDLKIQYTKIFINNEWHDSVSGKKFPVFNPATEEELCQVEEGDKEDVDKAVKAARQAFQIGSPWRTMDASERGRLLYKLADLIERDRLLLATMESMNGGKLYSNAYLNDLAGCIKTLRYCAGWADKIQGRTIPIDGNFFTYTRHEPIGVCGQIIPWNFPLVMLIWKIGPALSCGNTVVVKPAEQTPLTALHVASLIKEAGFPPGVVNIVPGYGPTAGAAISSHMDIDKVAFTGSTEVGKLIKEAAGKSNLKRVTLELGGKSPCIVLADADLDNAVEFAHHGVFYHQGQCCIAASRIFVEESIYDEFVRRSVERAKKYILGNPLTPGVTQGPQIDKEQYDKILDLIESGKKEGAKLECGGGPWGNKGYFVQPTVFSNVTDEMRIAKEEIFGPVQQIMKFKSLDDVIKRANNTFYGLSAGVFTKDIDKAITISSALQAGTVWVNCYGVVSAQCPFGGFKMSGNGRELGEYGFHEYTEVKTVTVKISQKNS
# An asterisk follows results filed as active; ? = inconclusive; / = no result given; [ ] = remark or other dose. Unless noted, the call rests on the fitted dose curve; in most records, active means well fitted curve in the direction sought with a large enough effect; inconclusive means small, poorly fitted or top-dose-only effect, or another doubt; inactive means no such curve, though single readings can be large; an effect the other way counts as inactive or inconclusive. Unless noted, on the % scale 0 is the no-effect control and ±100 the full control effect.
SMILES,12-hLO inh,HPGD inh,aGal spleen mod,GLA inh pH 4.5,PNC assembly inh,ALDH1A1 block
CC1(C)CC(=O)C2=C(C1)OC1=C(C2)C(=O)CC(C)(C)C1,2%,-18%,7%,-10,22,18µM*
O=C(NCc1ccc2c(c1)OCO2)c1ccc(C2SCC(=O)N2Cc2ccco2)cc1 (configuration not stated),-22%,?,12%,-2,?,7.1µM*
CC[C@H]1OC(=O)[C@H](C)[C@@H](O[C@H]2C[C@@](C)(OC)[C@@H](O)[C@H](C)O2)[C@H](C)[C@@H](O[C@@H]2O[C@H](C)C[C@H](N(C)C)[C@H]2O)[C@](C)(O)C[C@@H](C)CN(C)[C@H](C)[C@@H](O)[C@]1(C)O,-1%,-7%,-11%,/,/,11%
Nc1nc(SCCO)[nH]c(=O)c1NC(=O)c1ccccc1F,/,/,0%,3,/,13%
C=CCS(=O)(=O)c1nc2ccccc2s1,-3%,-12%,5%,-9,32,0.79µM*
O=C(c1cc2ncc(Br)cn2n1)N1CCOCC1,1%,22µM*,3%,-2,-5,3%
Cc1ccc(-n2nc(-c3ccco3)cc2C(=O)O)c(C)c1,/,/,-10%,7,/,7%
COc1ccc(/C=N\NC(=O)c2cccc([N+](=O)[O-])c2)cc1Cn1cc([N+](=O)[O-])cn1,/,/,-1%,-3,/,20µM*
CCCN(CCC)C(=O)CSc1nc2n[nH]c(C)c2c(=N)n1-c1ccc(OCC)cc1,-13%,/,0%,-2,?,3.2µM*
COc1cccc(C(=O)/C=C/c2ccc(SC)cc2)c1,-2%,-19%,-2%,-27,61,16µM*
C/C(=N\NC(=S)NC1CCCCC1)c1ccc(C#N)cc1,-6%,-2%,0%,3,25,6%
COc1cccc(-c2nn3c(-c4cc(C)[nH]n4)nnc3s2)c1,6%,-29%,-3%,-2,15,1%
C/C(=N\Nc1ccc([N+](=O)[O-])cc1)c1ccc(N)cc1,?,-22%,-2%,14,27,?
O=C(/C=C/c1ccccc1)NC(=S)Nc1ccc(N2CCOCC2)c(Cl)c1,-10%,/,5%,3,21,1%
COc1ccc(/C=C/C(=O)NCCc2ccc(S(N)(=O)=O)cc2)cc1,-3%,-7%,5%,0,?,10µM*
COC(=O)c1ccccc1NC(=O)CSc1n[nH]c(C)n1,15%,-12%,-1%,4,-100*,8%
CCCCN1C(=O)C(O)(CC(=O)c2ccccn2)c2ccccc21 (configuration not stated),/,/,4%,7,/,1µM*
CC[C@H](C)[C@H](NC(=O)[C@H](Cc1ccc(O)cc1)NC(=O)[C@H](CCCNC(=N)N)NC(=O)[C@H](CCCNC(=N)N)NC(=O)[C@H](CC(C)C)NC(=O)[C@H](CCC(N)=O)NC(=O)[C@@H](NC(=O)[C@H](CCC(=O)O)NC(=O)[C@H](Cc1ccc(O)cc1)NC(=O)[C@H](CCC(N)=O)NC(=O)[C@H](C)NC(=O)[C@H](CCCNC(=N)N)NC(=O)[C@H](CCC(N)=O)NC(=O)[C@H](CCC(=O)O)NC(=O)[C@H](Cc1cnc[nH]1)NC(=O)[C@@H](NC(=O)[C@H](C)NC(=O)[C@H](Cc1ccc(O)cc1)NC(=O)[C@H](CC(=O)O)NC(=O)CNC(=O)[C@@H]1CCCN1C(=O)[C@H](Cc1ccc(O)cc1)NC(=O)[C@H](CCSC)NC(=O)[C@@H]1CCCN1C(=O)[C@H](CCC(=O)O)NC(=O)[C@H](CC(C)C)NC(=O)[C@@H]1CCCN1C(=O)[C@H](C)N)[C@@H](C)O)[C@@H](C)O)C(=O)N[C@@H](CC(N)=O)C(=O)N[C@H](C(=O)N[C@@H](CC(C)C)C(=O)N[C@H](C(=O)N[C@@H](CCCNC(=N)N)C(=O)N1CCC[C@H]1C(=O)N[C@@H](CCCNC(=N)N)C(=O)N[C@@H](Cc1ccc(O)cc1)C(N)=O)[C@@H](C)O)[C@@H](C)O,/,/,-24%,/,/,/
C/C(=N\NS(=O)(=O)c1ccc(C)c([N+](=O)[O-])c1)c1cccs1,/,/,8%,-6,/,32µM*
CSCC[C@H](N)C(=O)N[C@@H](CO)C(=O)N[C@@H](CCCN=C(N)N)C(=O)N1CCC[C@H]1C(=O)N[C@@H](C)C(=O)N[C@@H](CS)C(=O)N1CCC[C@H]1C(=O)N[C@@H](CC(N)=O)C(=O)N[C@@H](CC(=O)O)C(=O)N[C@@H](CCCCN)C(=O)N[C@@H](Cc1ccc(O)cc1)C(=O)N[C@@H](CCC(=O)O)C(=O)O,/,/,0%,/,/,/
C[C@H](N)CCCC(C)(C)O,1%[25.6 µM],-7%,2%[29.1 µM],-8,/,8%[20.9 µM]
CN(C)C(=O)NC(NC(=S)Nc1ccccc1)C(Cl)(Cl)Cl (configuration not stated),/,/,23%,3[21.1 µM],/,13µM*
Cc1cccc(C)c1OC[C@@H](N)C(C)C,-5%,/,/,/,/,/
O=C(N/N=C/c1sc(N2CCCCC2)nc1-c1cccs1)C1CC1,/,/,-5%,-5,/,22µM*
CC1(C)CC(=O)C(=CN2CCN(C(=O)c3ccco3)CC2)C(=O)C1,0%,-9%,-3%,-10,?,22µM*
SMILES,12-hLO inh,HPGD inh,aGal spleen mod,GLA inh pH 4.5,PNC assembly inh,ALDH1A1 block
Fc1ccc(NC(=S)Nc2cc(-c3ccccc3)[nH]n2)cc1Cl,/,/,-1%,-9,/,1.4µM*
COCCNc1ccc(N2C(=O)C3CCCCC3C2=O)cc1[N+](=O)[O-] (configuration not stated),/,/,-3%,1[21.1 µM],/,-3%
O=C(O)c1ccccc1-c1oc2cc(O)ccc2c(=O)c1Oc1ccccc1,/,?,-6%,-9,/,20µM*
COc1ccc(C(c2nnnn2CC2CCCO2)N2CCC(C(N)=O)CC2)cc1 (configuration not stated),7%,1%,3%,-5,16,1%
CN(c1ccccc1)c1ccc(/C=C/[N+](=O)[O-])cc1,-3%,32µM*,-6%,-6,7,8.9µM*
C/C=C(/CC[C@@H](C)[C@H]1CCC2C3=CC[C@H]4[C@H](C)[C@@H](O)CC[C@]4(C)C3CC[C@@]21C)C(C)C (some centres not stated),-4%[0.00818 µM],-12%,26%,-14,/,?
CCCCCCCCCCCCCCCC(=O)NCCCC(=O)O,-2%,-3%,-10%,0,/,6%
C/C(=N\NC(=O)Cc1cccn1C)c1ccc2ccccc2c1,-2%,-18%,-14%,-4,20,?
CC(=O)N(/N=C1\Sc2ccccc2C1=O)c1cccc(C)c1,-1%,3.5µM*,-8%,6,?,?
Brc1ccc(-c2cn3nc4c(nc3n2)CCCC4)cc1,-7%,?,-6%,-2,-100*,?
Cc1ccc(C2C(C#N)=C(N)SC(N)=C2C#N)o1,-25%,?,11%,-1,18,?
Cc1cc(/C=N/n2c(COc3ccccc3C)nc3ccccc3c2=O)c(O)c([N+](=O)[O-])c1,?,1µM*,2%,5,?,2%
O=C(NCc1nnc2c3ccccc3c(-c3ccccc3)nn12)c1ccc(Cl)cc1,-2%,-6%,-5%,-3,-111*,7%
CC(C)C[C@@H]1NC(=O)[C@H](Cc2ccc(O)cc2)NC(=O)[C@H](CCC(N)=O)NC(=O)c2cc([N+](=O)[O-])cc(I)c2NCC[C@@H](C(N)=O)NC1=O,-7%,-5%,0%,-15,?,4µM*
COCCn1c(C)cc(C(=O)COc2ncnc3ccc(Br)cc23)c1C,/,/,-7%,1,/,-1%
O=C(CCN1CCN(c2ccccc2)CC1)N/N=C/c1ccc(O)c(O)c1O,/,/,2%,1,/,4µM*
COC(=O)[C@@]1(Cc2ccc(F)cc2)[C@H]2c3cc(C(=O)N(C)C)n(CC4CC4)c3C[C@H]2CN1C(=O)c1ccccc1,-3%,-11%,9%,-7,/,5%
CCc1ccccc1N(C)C(=O)CCc1nc(-c2ccc(C)cc2)no1,-5%,14µM*,3%,-12,12,-13%
COC(=O)CN1C(=O)[C@@H]2[C@H](C1=O)[C@@H]1CC(C(=O)OC)=C[C@@H](C(=O)OC)C3C1=C(C(=O)C31CCCCC1)[C@@H]2C (some centres not stated),/,/,14%,/,/,/
Cc1ccc(N=C2SC(C(=O)O)CC(=O)N2C)cc1C (configuration not stated),/,/,3%,3,/,3%
Cc1cc(Br)c(OCc2ccc(C(=O)N/N=C3\CC4CC=CC34)cc2)c(Br)c1 (configuration not stated),0%,13µM*,-1%,-4,21,8.9µM*
COc1ccc(/C=C2/C(=O)N(Cc3ccccc3)N=C2C)cc1,-6%,-29%,-1%,-6,-4,?
